{"source": "PubChem BioAssay (Tox21)", "note": "Records with an inconclusive call do not appear. A call without a number means that no potency is given here. Active and inactive are the calls of the source. Calls follow the shape of the full dose curve.", "data": [{"assay": "qHTS assay to identify small molecule agonists of the progesterone receptor (PR) signaling pathway - cell viability counter screen (AID 1346799); also: nearly all actives have a fitted effect of over 45% in size", "conditions": "PR-UAS-bla HEK293T viability, CellTiter-Glo luminescence, 16 h; series mostly up to 92.4 µM", "excerpt": "National Center for Advancing Translational Sciences [NCATS]\nNIH Chemical Genomics Center [NCGC]\nU.S. Environmental Protection Agency [EPA]\nNational Institutes of Environmental Health Sciences [NIEHS]\nNational Toxicology Program [NTP]\nU.S. Food and Drug Administration [FDA]\nProgesterone receptor (PR), a nuclear hormone receptor, plays an important role in development, metabolic homeostasis and reproduction. It is activated by the steroid hormone progesterone. Endocrine disrupting chemicals (EDCs) and their interactions with steroid hormone receptors like PR causes disruption of normal endocrine function. To identify the compounds that stimulate PR signaling, a PR-UAS-bla GripTite cell line i.e. PR-UAS-bla HEK293T (Invitrogen, Carlsbad, CA, USA) containing a beta-lactamase reporter gene under the control of an UAS response element was used to screen Tox21 10K compound library. The cytotoxicity of the Tox21 compound library against the PR-bla cell line was tested in parallel by measuring the cell viability using CellTiter-Glo assay in the same wells.\nTox21 Assay Protocol Summary:\nPR-UAS-bla HEK293T cells were dispensed at 3,000 cells/5 uL of assay medium containing 2% charcoal stripped FBS per well into black wall/clear-bottom 1536-well plates using a Multidrop Combi (ThermoFisher Scientific, Waltham, MA) dispenser. After the assay plates were incubated at a 37C and 5% CO2 for 6 hr, 23 nL of compounds dissolved in DMSO, positive controls or DMSO only was transferred to the assay plate by a Pintool station (Kalypsys, San Diego, CA). The plates were incubated at 37C and 5% CO2 for 16 hr. Then 1 uL of LiveBLAzer B/G FRET substrate was added using a Flying Reagent Dispenser (FRD, Aurora Discovery, San Diego, CA), the plates were incubated at room temperature for 2 hours, and fluorescence intensity was measured by an Envision plate reader (PerkinElmer, Shelton, CT). For cell viability readout that measures cytotoxicity, 4 uL/well of CellTiter-Glo reagent was added into the assay plates using a FRD. After 30 min incubation at room temperature, the luminescence intensity in the plates was measured using a ViewLux (PerkinElmer) plate reader.", "values": [{"compound": "C(CCOCC1CO1)COCC1CO1", "note": "(stereo not given)", "Potency": "inactive"}, {"compound": "CN1CCN(C(=O)O[C@H]2c3nccnc3C(=O)N2c2ccc(Cl)cn2)CC1", "Potency": "inactive"}, {"compound": "O=C(Cc1ccccc1)OCc1ccccc1", "Potency": "inactive"}, {"compound": "ClCCOCOCCCl", "Potency": "inactive"}, {"compound": "O=CNC(N1CCN(C(NC=O)C(Cl)(Cl)Cl)CC1)C(Cl)(Cl)Cl", "note": "(stereo not given)", "Potency": "inactive"}, {"compound": "NC(=O)c1cc([N+](=O)[O-])cc([N+](=O)[O-])c1", "Potency": "inactive"}, {"compound": "Oc1c(Cl)cccc1Cl", "Potency": "inactive"}, {"compound": "O=C(CCN1CC1)OCC(CO)(COC(=O)CCN1CC1)COC(=O)CCN1CC1", "Potency": "inactive"}, {"compound": "CCOC(=O)C1(c2ccccc2)CCN(CCc2ccc(N)cc2)CC1", "Potency": "inactive"}, {"compound": "CCCCP(CCCC)CCCC", "Potency": "inactive"}, {"compound": "C=C(C)[C@@H]1CC=C(C=O)CC1", "Potency": "inactive"}, {"compound": "Cc1cc(C)c(C(=O)P(=O)(C(=O)c2c(C)cc(C)cc2C)c2ccccc2)c(C)c1", "Potency": "inactive"}, {"compound": "CC(CCc1ccccc1)NC(C)C(O)c1ccc(O)cc1", "note": "(stereo not given)", "Potency": "inactive"}, {"compound": "Cc1ccccc1CO[C@@H]1C[C@@]2(C(C)C)CC[C@]1(C)O2", "Potency": "inactive"}, {"compound": "C[N+](=O)[O-]", "Potency": "inactive"}, {"compound": "COC(=O)C(c1ccccc1)C1CCCCN1", "note": "(stereo not given)", "Potency": "inactive"}, {"compound": "C[C@@H]1CN(C2CCC(C#N)(c3ccc(F)cc3)CC2)CC[C@]1(C(=O)O)c1ccccc1", "note": "(stereo not given in full)", "Potency": "inactive"}, {"compound": "CC1=NNC(=O)N(/N=C/c2cccnc2)C1", "Potency": "inactive"}, {"compound": "CC(N)=S", "Potency": "inactive"}, {"compound": "CC(C)[N+](=O)[O-]", "Potency": "inactive"}, {"compound": "Cc1ncc(CNC(=O)N(CCCl)N=O)c(N)n1", "Potency": "inactive"}, {"compound": "CC1=C(C(=O)O)N2C(=O)[C@@H](N)[C@H]2SC1", "activity change, negative = cytotoxicity": "0.398% [at 19 µM] (inactive)"}, {"compound": "CC(C(=O)c1ccccc1)N(C)C", "note": "(stereo not given)", "Potency": "inactive"}, {"compound": "CCCSC(=O)N(CCC)CCC", "Potency": "inactive"}, {"compound": "ClC(Cl)Br", "Potency": "inactive"}, {"compound": "COc1cccc(C(=O)NN(C(=O)c2cc(C)cc(C)c2)C(C)(C)C)c1C", "Potency": "inactive"}, {"compound": "CC(C=O)Cc1ccc2c(c1)OCO2", "note": "(stereo not given)", "Potency": "inactive"}, {"compound": "ClCC(Cl)Cl", "Potency": "inactive"}, {"compound": "CNNC", "Potency": "inactive"}, {"compound": "Cc1nnc2n1-c1sc(CCC(=O)N3CCOCC3)cc1C(c1ccccc1Cl)=NC2", "Potency": "inactive"}, {"compound": "C[C@]12CC[C@H]3[C@@H](CC=C4C[C@@H](O)CC[C@@]43C)[C@@H]1CC[C@@H]2O", "Potency": "inactive"}, {"compound": "CCOP(=S)(OCC)SCSc1ccc(Cl)cc1", "Potency": "inactive"}, {"compound": "CS(=O)(=O)c1cc(C(F)(F)F)ccc1C(=O)c1cnoc1C1CC1", "Potency": "inactive"}, {"compound": "CCN(Cc1ccc(Cl)nc1)/C(=C/[N+](=O)[O-])NC", "Potency": "inactive"}, {"compound": "COP(N)(=S)Oc1ccccc1C(=O)OC(C)C", "note": "(stereo not given)", "Potency": "inactive"}, {"compound": "CNC(=O)Oc1cccc(C(C)C)c1", "Potency": "inactive"}, {"compound": "Nc1cc2c3c(c1)C(c1ccccc1)=N[C@@H](NC(=O)c1cccnc1)C(=O)N3CC2", "Potency": "inactive"}, {"compound": "CNC(=O)Oc1ccc(N(C)C)c(C)c1", "Potency": "inactive"}, {"compound": "N#CCBr", "Potency": "inactive"}, {"compound": "Nc1ccccc1Cl", "Potency": "inactive"}]}]}
